Ub-GFP proteasome – inhibits proteasome, raising ubiquitin-GFP reporter fluorescence. AID 526. Ubiquitin-GFP reporter cells, proteasome inhibition, GFP fluorescence; response scale: untreated = 0%, 10 µM MG-132 = 100%. Potency, µM (series often up to 45.9 µM), inactives show at the highest dose activation (GFP accumulation), actives largely listed as activators. 67,000 tested, under 10 active; active means well fitted activation curve with a large enough effect, not every such curve was filed as active; inconclusive means small, poorly fitted or top-dose-only effect, or another doubt; inactive means no such curve, though single readings can be large or run the other way; further: potency means the concentration at half of the fitted maximal effect
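Reporter cells (U2OS, ubiquitin-G76V-GFP fusion) are plated overnight, then treated 4 hr at 37 °C with compound titrations from 46 uM down to 2.9 nM. Activity is scaled against untreated cells and 10 uM MG-132.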
FLuc inh – inhibitors of firefly luciferase; P08659; purified firefly luciferase, luminescence, 8 min; Potency, µM (top dose mostly 57.1 µM), without a hit: at the top dose activity change, negative = inhibition, hits mostly inhibitors; 2.2% of 72,000 active; further: potency means the concentration at half of the fitted maximal effect; on the % scale 0 is the no-effect control and ±100 the full control effect; nearly all actives have a fitted effect of over 40% in size
Target sequence (P08659 whole entry, looked up): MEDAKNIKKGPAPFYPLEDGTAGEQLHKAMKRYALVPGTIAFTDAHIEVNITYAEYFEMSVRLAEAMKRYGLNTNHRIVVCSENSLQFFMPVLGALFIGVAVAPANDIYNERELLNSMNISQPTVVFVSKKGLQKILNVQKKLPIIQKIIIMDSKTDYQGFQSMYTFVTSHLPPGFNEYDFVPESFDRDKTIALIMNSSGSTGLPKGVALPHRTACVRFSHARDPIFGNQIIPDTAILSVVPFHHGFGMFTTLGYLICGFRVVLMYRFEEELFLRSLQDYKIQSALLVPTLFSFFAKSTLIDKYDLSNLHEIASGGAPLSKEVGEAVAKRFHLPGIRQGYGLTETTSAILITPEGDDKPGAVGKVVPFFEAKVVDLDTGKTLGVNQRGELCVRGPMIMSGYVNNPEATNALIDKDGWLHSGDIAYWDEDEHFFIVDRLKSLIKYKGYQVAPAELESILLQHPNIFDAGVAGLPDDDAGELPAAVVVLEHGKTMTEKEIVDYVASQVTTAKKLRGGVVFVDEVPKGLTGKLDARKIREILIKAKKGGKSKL
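Titration-based qHTS; buffer 50 mM imidazole pH 7.2, 50 mM KCl, 7 mM MgCl2, 10 uM ATP, 0.01% Tween 20, 0.05% BSA; luciferase/luciferin detector mix added after compound; 8 min, ambient; luminescence.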
Bst PK mod – alters activity of Bacillus stearothermophilus pyruvate kinase. purified pyruvate kinase, luminescence ATP production; ribose 5-phosphate activator present at AC10. Potency, µM. 1.2% of 51,000 active. AID 361; in the data active means potency below about 11 µM; inconclusive means mostly about 12 µM to 25 µM;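 the screen sought inhibitors and activators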;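 further: potency means the concentration at half of the fitted maximal effect; scaled between full activation by ribose 5 phosphate and full inhibition by luteolin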
HBB splice mod – alters splicing of the hemoglobin beta chain; HBB splicing reporter cell assay, activation; EGFP reporter with mutant IVS2-654 intron; response scale: normalised to 500 nM splice-correcting PNA; Potency, µM (titrated, usually from 46.1 µM), for inactives: at the top dose activation, hits mostly activators; 0.06% of 65,000 active; further: potency means the concentration at half of the fitted maximal effect; 0% is about no effect
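HeLa cells stably expressing EGFP interrupted by mutant beta-globin intron 2 (IVS2-654), 500/well in 2% FCS. Treated with compound for 2 days at 37C. Splicing correction scored as total well GFP intensity (488 nm excitation, 500-520 nm emission); 500 nM antisense PNA served as control.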
GBA activity – alters purified human glucocerebrosidase activity; purified enzyme, resorufin glucoside fluorescence (screen aimed at inhibitors), 20 min; P04062; AID 360; 1.1% of 48,000 active; Potency, µM; in the data active means potency below about 15 µM; inconclusive means mostly about 16 µM to 33 µM;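 further: potency means the concentration at half of the fitted maximal effect; the screen sought inhibitors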
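Normal human glucocerebrosidase (0.2 nM final) was assayed with resorufin β-D-glucopyranoside (30 uM final) in 50mM citric acid/KH2PO4, 10mM sodium taurocholate, 0.01% tween-20, pH 5.9. Compounds were titrated; fluorescence (Ex 548, Em 600) read after 20 min at RT.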
GFP derepression – epigenetic modulators derepressing GFP locus in mouse cells; mouse C127i GFP locus derepression, cytometry, 30 h; AID 597; 0.09% of 68,000 active; Potency, µM (doses to about 46.1 µM), for inactives: at the highest dose GFP derepression (activation); further: % of control where 0% means no effect
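Derepression screen: silenced CMV-GFP reporter in murine C127i cells, 30 h compound incubation at 37 C, washed cells imaged by laser-scanning cytometer to enumerate GFP-expressing objects of 20 to 120 um.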
* hit, by the source's call; i = inactive; ? = inconclusive; . = no result shown; [ ] = dose if it differs, or a comment. Compounds with a hit are over-represented: about 3.3% of the library has one in this group of screens. Unless noted, the call rests on the fitted dose curve; in most records, active means well fitted curve in the direction sought with a large enough effect; inconclusive means small, poorly fitted or top-dose-only effect, or another doubt; inactive means no such curve, though single readings can be large; an effect the other way counts as inactive or inconclusive.

SMILES	Ub-GFP proteasome	FLuc inh	Bst PK mod	HBB splice mod	GBA activity	GFP derepression
NCCN1C(=O)c2ccccc2[C@@]1(O)c1ccc(Cl)cc1	-2%[9.17 µM]	5%[11.4 µM]	.	0%[9.22 µM]	.	-1%[9.22 µM]
Cc1ccccc1-c1nnc(-c2ccc(Br)cc2)o1	-4%	-1%	4.4*	.	>77	4%
CC(=O)OC[C@H]1O[C@@H](ON=C(C)C)[C@H](OC(C)=O)[C@@H](OC(C)=O)[C@H]1OC(C)=O	.	-1%[11.4 µM]	.	1%[9.22 µM]	.	.
CCc1nnc(NC(=O)Nc2ccccc2OC)s1	16%	-3%	.	4%	.	5%
CC[C@]1(O)C[C@H]2CN(CCc3c([nH]c4ccccc34)[C@](C(=O)OC)(c3cc4c(cc3OC)N(C=O)[C@H]3[C@@](O)(C(=O)OC)[C@H](OC(C)=O)[C@@]5(CC)C=CCN6CC[C@]43[C@H]65)C2)C1	-3%	0%	.	0%	.	2%
COC(=O)[C@@]1(Cc2ccccc2)C=C[C@@H](C)N1C(=O)c1ccccc1	.	.	.	-1%	.	.
O=C1C(C=NCCN2CCOCC2)=C(O)c2ccccc21	26%[9.17 µM]	13µM*	.	0%[0.0738 µM]	.	0%
CN(C)/C=N/c1cnc(C(=O)c2ccc(Cl)cc2)n1C	5%	13µM*	.	-1%	.	2%
Cc1ccc(-c2nnc(Nc3ccccc3)o2)cc1	0%	0.63µM*	0.46*	-2%	>77	-1%
COc1ccc2c(c1OC)C(=O)N1c3ccccc3COC21 (stereo not given)	3%	10µM*	?	0%	>77	0%
CCOc1ccc(-c2nnc(N(CC)C(=O)C3CCC3)s2)cc1	2%	16µM*	?	0%[57.5 µM]	>77	0%
Cc1cc(/C=c2/sc3nc4ccccc4n3c2=O)c(C)n1-c1ccccn1	.	0.5µM*	0.84*	.	.	-4%[20.6 µM]
Cc1noc(NS(=O)(=O)c2ccc(NC(=O)CCC3CCCC3)cc2)c1C	11%	0%	>57	1%	15*	17%
C=CCOc1nc(-c2ccncc2)nc2ccccc12	.	0%[25.5 µM]	8.3*	.	.	-5%[20.6 µM]
Cn1c(=O)[nH]c(=O)c2c1nc(SCCN1CCOCC1)n2Cc1ccccc1	0%	2%	>57	-1%	9*	-2%
COc1ccc([N+](=O)[O-])cc1N	.	.	.	1%	.	.
CCCn1cnc2c(c1=O)c1nc3ccccc3nc1n2Cc1ccccc1OC	.	3%	>57	1%[0.369 µM]	>77	0%
CC(C)(C)N1C(=O)c2ccc(C(=O)Nc3nccs3)cc2C1=O	-9%	5µM*	.	-1%	.	-3%
Cc1nc2cc(NC(=O)NCc3ccco3)ccc2n1C	-3%	-6%	>57	0%	?	-1%
O=C1[C@@H]2[C@H]3C(=CC[C@@H]2C(=O)N1Cc1ccccc1)C1(OCCCO1)[C@H]1O[C@@H]1[C@H]3O	.	1%[11.4 µM]	.	1%[9.22 µM]	.	.
O=C(NCc1ccccc1)c1c[nH]c2ccc(S(=O)(=O)Nc3ccc4c(c3)OCCO4)cc2c1=O	-12%	-3%	>57	3%	?	-2%
CN(C)c1ccc(NC(=O)CCCc2ccccc2)cc1	1%	25µM*	.	0%	>77	-3%
Nc1ccc2c(c1)CCC2=O	7%	13µM*	i	8%	>77	0%
c1ccc(Nc2ncnc3ccc(-c4ccc5c(c4)OCO5)cc23)cc1	-3%	0%[2.29 µM]	.	-1%	.	-1%[9.22 µM]
CCc1c(-c2ccccc2)nc2nc(C)c(C)nn12	-3%	-12%	.	0%	.	-7%
COc1ccccc1-c1cc(C(=O)NCc2ccccc2)no1	0%	-19%	>57	1%	.	-1%
Cc1ccc(-c2nc(C#N)c(N3CCCCC3)o2)cc1	10%	-3%	.	0%	.	.
